Data published in PubChem BioAssay (NCATS).
Records with an inconclusive call do not appear. Activity calls are given as the source filed them. Calls follow the shape of the dose curve; as a rule, active = well fitted curve in the direction sought with a large enough effect; inconclusive = small, poorly fitted or top-dose-only effect, or another doubt; inactive = no such curve, though single readings can be large; an effect the other way counts as inactive or inconclusive.

Tests used:
[1] = target: Alpha-galactosidase (Coffea arabica) (UniProt Q42656); assay: Counterscreen for Glucocerebrosidase Inhibitors: qHTS Assay for Coffee Bean alpha-Galactosidase at pH 4.5 (AID 957); conditions: purified coffee bean alpha-galactosidase, fluorogenic substrate; series mostly up to 76.9 µM
Sequence of Alpha-galactosidase (Coffea arabica) (Q42656 whole entry, looked up): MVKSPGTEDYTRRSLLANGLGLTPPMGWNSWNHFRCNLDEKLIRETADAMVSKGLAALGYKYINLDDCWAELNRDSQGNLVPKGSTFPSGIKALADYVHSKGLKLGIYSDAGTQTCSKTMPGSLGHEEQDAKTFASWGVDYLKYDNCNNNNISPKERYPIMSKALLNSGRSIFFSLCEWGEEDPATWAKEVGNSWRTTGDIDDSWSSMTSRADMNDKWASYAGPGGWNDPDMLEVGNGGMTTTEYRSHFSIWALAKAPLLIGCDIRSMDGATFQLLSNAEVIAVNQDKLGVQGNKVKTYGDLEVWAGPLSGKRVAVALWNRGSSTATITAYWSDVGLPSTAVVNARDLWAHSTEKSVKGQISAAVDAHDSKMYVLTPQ
Method in brief: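 Fluorogenic qHTS at pH 4.5 (citrate buffer with Tween-20): 2 nM enzyme, 80 uM 4-MU-alpha-galactoside substrate, compound titrated 0.7 nM to 77 uM, 20 min room temperature. Glycine/NaOH stop; 4-MU read Ex 365/Em 440; Hill-equation AC50 against no-enzyme and enzyme controls.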

[2] = MultiTox-Fluor Cytotoxicity Assay - LYMP1-002 - Live Cells (AID 955); conditions: LYMP1-002 lymphoblastoid live-cell protease fluorescence viability; series mostly up to 46.1 µM; also: potency is read from the fitted curve at half-maximal effect
Method in brief: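 After 16 h compound exposure at 37 C, live LYMP1-002 lymphoblastoid cells (2500/well) were quantified by cleavage of cell-permeant GF-AFC substrate, read at 405/510 nm after 60 min. Concentration-response fitted with Hill equation for AC50.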

[3] = MultiTox-Fluor Cytotoxicity Assay - LYMP1-003 - Dead Cells (AID 961); conditions: LYMP1-003 lymphoblastoid cells, dead-cell protease fluorescence; series mostly up to 92.2 µM; also: potency is read from the fitted curve at half-maximal effect; nearly all actives have a fitted effect of over 70% in size
Method in brief: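 LYMP1-003 human lymphoblastoid cells (2500/well) exposed to compound 16 h at 37 C in complete medium; dead-cell protease read with bis-AAF-R110 fluorescence (Ex/Em 485/520) after 60 min at room temperature. Normalized to DMSO and 15 uM tetraoctylammonium bromide; AC50 from Hill fit.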

[4] = Cell Viability - LYMP1-003 - Assay at 24 hr (AID 963); conditions: LYMP1-003 lymphoblastoid cell viability; series mostly up to 92.2 µM; also: potency is read from the fitted curve at half-maximal effect
Method in brief: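 Concentration-response qHTS: ATP loss measured by CellTiter-Glo luminescence after 24 h compound exposure at 37 C. Cells were LYMP1-003 human lymphoblastoid, 2500 per well. AC50 derived via standard Hill equation modeling.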

[5] = Cell Viability - LYMP1-003 - Assay at 40 hr (AID 964); conditions: LYMP1-003 lymphoblastoid viability; series mostly up to 92.2 µM; also: potency is read from the fitted curve at half-maximal effect; nearly all actives have a fitted effect of over 60% in size
Method in brief: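 Viability is taken as cellular ATP, read by CellTiter-Glo luminescence after 40 h of compound exposure at 37 C. Cells: human lymphoblastoid line LYMP1-003 at 2500/well; AC50 values derived by Hill-equation fitting of concentration-response data.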

[6] = Cell Viability - LYMP2-003 (AID 965); conditions: LYMP2-003 lymphoblastoid cell viability; series mostly up to 92.2 µM;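 also: potency is read from the fitted curve at half-maximal effect; cells exposed to compounds for 24 h before reading; nearly all actives have a fitted effect of over 50% in size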
Method in brief: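 qHTS, human lymphoblastoid line, 2500 cells/well, complete medium. 24 h drug, 37 C. ATP-based luminescent readout; Hill-fit AC50.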

[7] = Cell Viability - LYMP2-004 (AID 966); conditions: LYMP2-004 lymphoblastoid cell viability, qHTS; series mostly up to 92.2 µM; also: potency is read from the fitted curve at half-maximal effect; nearly all actives have a fitted effect of over 65% in size
Method in brief: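 AC50 values come from Hill modelling of concentration-dependent loss of intracellular ATP, measured by CellTiter-Glo luminescence. Human LYMP2-004 lymphoblastoid cells (2500/well) were exposed to compound for 24 h at 37 C.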

[8] = Cell Viability - LYMP2-017 (AID 972); conditions: LYMP2-017 lymphoblastoid cell viability; series mostly up to 92.2 µM; also: potency is read from the fitted curve at half-maximal effect; nearly all actives have a fitted effect of over 55% in size
Method in brief: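 CellTiter-Glo luminescence (cellular ATP, 30 min RT) measured cytotoxicity after 24 hr compound treatment at 37 C. Cells were a human lymphoblastoid line, LYMP2-017, plated at 2500/well and incubated 5 hr first; concentration-response fitted with Hill equation for AC50.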

[9] = Cell Viability - LYMP2-019 (AID 973); conditions: LYMP2-019 lymphoblastoid cell line viability; series mostly up to 92.2 µM; also: potency is read from the fitted curve at half-maximal effect; nearly all actives have a fitted effect of over 55% in size
Method in brief: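 AC50 values come from Hill-equation fits of luminescent intracellular ATP (CellTiter-Glo, 30 min, room temperature) following 24 h compound exposure at 37 C. Cells: LYMP2-019 lymphoblastoid line, 2500 per well, in complete culture medium.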

[10] = MultiTox-Fluor Cytotoxicity Assay - LYMP1-002 - Dead Cells (AID 960); conditions: LYMP1-002 lymphoblastoid cells, dead-cell protease fluorescence; series mostly up to 46.1 µM; also: potency is read from the fitted curve at half-maximal effect; nearly all actives have a fitted effect of over 60% in size
Method in brief: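 Dead-cell fluorescence (Ex/Em 485/520) after 16 h compound exposure at 37 C of LYMP1-002 lymphoblastoid cells in complete medium; AC50 by Hill equation, with data scaled between DMSO and 15 uM tetraoctylammonium bromide.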

[11] = MultiTox-Fluor Cytotoxicity Assay - LYMP1-003 - Live Cells (AID 962); conditions: LYMP1-003 lymphoblastoid cells, MultiTox-Fluor live-cell protease fluorescence; series mostly up to 92.2 µM; also: potency is read from the fitted curve at half-maximal effect
Method in brief: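 Live-cell protease activity (GF-AFC substrate, 405/510 nm, 60 min at room temperature) after 16 h, 37 C compound exposure of human lymphoblastoid LYMP1-003 cells; concentration-response fitted to the Hill equation for AC50.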

[12] = Cell Viability - LYMP2-005 (AID 967); conditions: LYMP2-005 lymphoblastoid cell viability; series mostly up to 92.2 µM; also: potency is read from the fitted curve at half-maximal effect
Method in brief: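 Luciferase-based ATP quantitation served as the viability measure in human lymphoblastoid LYMP2-005 cells exposed to test compounds for 24 h at 37 C in complete culture medium. Potency (AC50) was obtained by fitting concentration-response curves with the Hill equation.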

[13] = Cell Viability - LYMP2-009 (AID 968); conditions: LYMP2-009 lymphoblastoid cell viability; series mostly up to 92.2 µM; also: potency is read from the fitted curve at half-maximal effect; nearly all actives have a fitted effect of over 55% in size
[14] = Cell Viability - LYMP2-011 (AID 969); conditions: LYMP2-011 lymphoblastoid cells viability; series mostly up to 92.2 µM; also: potency is read from the fitted curve at half-maximal effect; nearly all actives have a fitted effect of over 60% in size
Method in brief: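 Cytotoxicity qHTS with ATP content as read-out: lymphoblastoid cells (2500/well) exposed to compound for 24 h at 37 C, then luciferase luminescence measured. Concentration-response data fitted with the standard Hill equation to give AC50.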

[15] = Cell Viability - LYMP2-013 (AID 970); conditions: LYMP2-013 lymphoblastoid cells viability; series mostly up to 92.2 µM; also: potency is read from the fitted curve at half-maximal effect; nearly all actives have a fitted effect of over 55% in size
Method in brief: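 qHTS cytotoxicity: ATP-dependent luminescence (CellTiter-Glo, 30 min room temperature) read after 24 h compound exposure at 37 C of 2500 LYMP2-013 lymphoblastoid cells per well. Concentration-response fitted with Hill equation to give AC50.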

[16] = Cell Viability - LYMP2-015 (AID 971); conditions: LYMP2-015 lymphoblastoid cell viability; series mostly up to 92.2 µM
Method in brief: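 Cytotoxicity readout: decrease in intracellular ATP (CellTiter-Glo luminescence) in 2500 LYMP2-015 lymphoblastoid cells/well after 24 h compound exposure at 37 C. Concentration-response data fitted with the standard Hill equation to give AC50.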

[17] = Cell Viability - LYMP2-021 (AID 974); conditions: LYMP2-021 lymphoblastoid cells viability; series mostly up to 92.2 µM
Method in brief: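 AC50 values come from Hill-equation fits to CellTiter-Glo luminescence (ATP content), read after 24 hour compound exposure at 37 C of 2500 LYMP2-021 lymphoblastoid cells/well; tetraoctylammonium bromide as positive control.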

[18] = Cell Viability - LYMP2-023 (AID 975); conditions: LYMP2-023 lymphoblastoid cell viability; series mostly up to 92.2 µM
Method in brief: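 Intracellular ATP, read by CellTiter-Glo luminescence, reports viability after 24 hr compound exposure at 37 C. 2500 lymphoblastoid cells/well (LYMP2-023) seeded 5 hr beforehand; Hill fits give AC50; positive control tetraoctylammonium bromide.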

[19] = Cell Viability - LYMP2-025 (AID 976); conditions: LYMP2-025 lymphoblastoid cell viability; series mostly up to 92.2 µM; also: potency is read from the fitted curve at half-maximal effect
Method in brief: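 Cytotoxicity read as loss of intracellular ATP (luciferase luminescence) after 24 h compound treatment at 37 C. Uses LYMP2-025 lymphoblastoid cells in 1536-well format; Hill-equation modelling gives AC50; tetraoctylammonium bromide as positive control.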

Measured: Potency

CC(C)(C)c1ccc(C(O)CCCN2CCC(C(O)(c3ccccc3)c3ccccc3)CC2)cc1 (centres undefined)
inactive: [1]

N[C@@H](Cc1c[nH]c2ccc(O)cc12)C(=O)O
inactive: [1]

CCN(CC)CC(=O)Nc1c(C)cccc1C
inactive: [1]

COC(=O)C1=C(C)NC(C)=C(C(=O)OC)C1c1ccccc1[N+](=O)[O-]
inactive: [1]
active: [2] 31.6 µM | [3] 50.1 µM | [4] 50.1 µM | [5] 39.8 µM | [6] 50.1 µM | [7] 31.6 µM | [8] 50.1 µM | [9] 79.4 µM

O=C(O)CCc1nc(-c2ccccc2)c(-c2ccccc2)o1
inactive: [1]

Cc1ccc(C(=O)Nc2ccc(S(=O)(=O)O)c3cc(S(=O)(=O)O)cc(S(=O)(=O)O)c23)cc1NC(=O)c1cccc(NC(=O)Nc2cccc(C(=O)Nc3cc(C(=O)Nc4ccc(S(=O)(=O)O)c5cc(S(=O)(=O)O)cc(S(=O)(=O)O)c45)ccc3C)c2)c1
inactive: [1]

O=C(CCl)c1ccc(Cl)cc1Cl
active: [2] 7.94 µM | [10] 7.94 µM | [3] 10 µM | [11] 15.8 µM | [4] 20 µM | [5] 20 µM | [6] 10 µM | [7] 6.31 µM | [12] 10 µM | [13] 6.31 µM | [14] 6.31 µM | [15] 7.94 µM | [16] 5.01 µM | [8] 3.16 µM | [9] 7.94 µM | [17] 3.98 µM | [18] 6.31 µM | [19] 7.94 µM

COc1ccc(CN(CCN(C)C)c2ccccn2)cc1
inactive: [1]

NC(N)=NCCC[C@H](N)C(=O)O
inactive: [1]
